A number with no mark means an inactive call. Inconclusive results are not listed. The source made the active and inactive calls. Unless noted, calls follow the shape of the dose curve; as a rule, active = well fitted curve in the direction sought with a large enough effect in the repeat runs; inconclusive = weak or mixed curves; inactive = no such curve, though single readings can be large; an effect the other way counts as inactive or inconclusive.

Assay [1] in a line: qHTS assay to identify small molecule agonists of H2AX - cell viability counter screen (AID 1224847; calls by dose curve; also: nearly all actives have a fitted effect of over 30% in size; also: potency is read from the fitted curve at half-maximal effect). Put shortly: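 After overnight plating of 1000 CHO-K1 cells per well, a 15-concentration compound series was applied for 3 hr at 37C. Luminescence from CellTiter-Glo, read following 30 min at room temperature, reflected cell viability.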
(qHTS replaces the single test concentration by a dilution series.)

The nature of assay [2]: qHTS assay to identify small molecule antagonists of the estrogen related receptor (ERR) signaling pathway from Tox21 library (AID 1224848). Also: nearly all actives have a fitted effect of over 50% in size. Also: potency is read from the fitted curve at half-maximal effect. Put shortly: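 Compounds dissolved in DMSO are pin-transferred onto ERR reporter cells (2,000 per well) that have settled for 6 h at 37 C. Plates then incubate 18 h at 37 C before ONE-Glo luciferase reagent and a luminescence read 30 min later.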

The nature of assay [3]: qHTS RealTime-Glo MT Cell Viability Assay in HepG2 cells - 24 hour (AID 1224867). Also: nearly all actives have a fitted effect of over 50% in size. Also: potency is read from the fitted curve at half-maximal effect. Put shortly:
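Cell number in HepG2 cultures estimated from NanoLuc luminescence generated by metabolic reduction of a prosubstrate by living cells. The homogeneous, nonlytic format allowed repeated reads at 0, 8, 16, 24, 32 and 40 h of compound exposure.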

A short description of assay [4]: qHTS RealTime-Glo MT Cell Viability Assay in HEK293 cells - 32 hour (AID 1224868). Also: nearly all actives have a fitted effect of over 50% in size. Also: potency is read from the fitted curve at half-maximal effect. Put shortly: (§1)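 Homogeneous bioluminescent viability format in HEK293 cells (600 cells/well). Following 5 h at 37 C/5% CO2, 23 nL compound was pintooled; the signal was measured repeatedly during 40 h incubation.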
Assay [5] in a line: A CellTox Green Cytotoxicity Assay to monitor cytotoxicity in HEK293 cells - 0 hour (AID 1224869). Also: nearly all actives have a fitted effect of over 50% in size. Put shortly: (§2)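 Fluorescence from a DNA-binding dye excluded by viable cells was measured repeatedly in the same HEK293 wells (600 cells/well) during continuous compound exposure at 37 C. Each assay gives one read point: 0, 8, 16, 24, 32 or 40 h.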
Assay [6] is described as follows: qHTS RealTime-Glo MT Cell Viability Assay in HepG2 cells - 40 hour (AID 1224870). Also: nearly all actives have a fitted effect of over 50% in size. Also: potency is read from the fitted curve at half-maximal effect. Summed up: (§3)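 HepG2 cells (600/well) mixed with RealTime-Glo MT reagent, settled 5 h at 37 C/5% CO2 before compound addition. Nonlytic NanoLuc luminescence from viable-cell prosubstrate reduction read repeatedly during 40 h treatment at 37 C.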
Assay [7] can be described thus: A CellTox Green Cytotoxicity Assay to monitor cytotoxicity in HEK293 cells - 40 hour (AID 1224871). Also: nearly all actives have a fitted effect of over 45% in size. Also: potency is read from the fitted curve at half-maximal effect. Summed up: as §2
A short description of assay [8]: qHTS RealTime-Glo MT Cell Viability Assay in HEK293 cells - 16 hour (AID 1224872). Also: nearly all actives have a fitted effect of over 50% in size. Also: potency is read from the fitted curve at half-maximal effect. Summed up: as §1
Assay [9] is described as follows: qHTS RealTime-Glo MT Cell Viability Assay in HepG2 cells - 8 hour (AID 1224873). Also: nearly all actives have a fitted effect of over 55% in size. Also: potency is read from the fitted curve at half-maximal effect. Summed up: as §3
Assay [10] in a line: qHTS assay to identify small molecule agonists of the estrogen related receptor (ERR) signaling pathway from Tox21 library (AID 1224849; calls by dose curve; also: nearly all actives have a fitted effect of over 15% in size). The following applies: ERR reporter cell line, ONE-Glo luciferase, 18 h; at 92.4 µM (top of the series) unless noted. Put shortly: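 Luminescent agonist read-out (One-Glo, 30-minute room-temperature incubation) following 18-hour compound treatment at 37 C of the ERR cell line, which had been plated 6 hours before dosing.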
% is scaled to controls: 0 for no effect and ±100 for the full control effect.

With `CCCCCN=C(N)N/N=C/c1c[nH]c2ccc(OC)cc12`, the Potency in assay [1] is 49.2 µM (active); in assay [2], 15 µM (active); in assay [3], 6.01 µM (active); in [4] it was 4.25 µM (active); in assay [6], 5.35 µM (active); in assay [7], 6.74 µM (active). In addition, the Potency in assay [8] is 4.77 µM (active); in assay [9], 10.7 µM (active). Besides, in assay [5], the Potency entry is “inactive”.
As for `Cc1ccc(S(=O)(=O)C(I)I)cc1`, the Potency is 22.5 µM (active) in [1]; 61.1 µM (active) in assay [2]; 11 µM (active) in assay [3]; 12.3 µM (active) in [4]; 12.3 µM (active) in assay [6]; 19.5 µM (active) in [7]. For the same compound, the figures for the Potency in assay [8] and in assay [9] were 15.5 µM (active) and 12.3 µM (active), respectively. Moreover, in [5], the Potency result was “inactive”.
As for `Cc1c[nH]c(=O)[nH]c1=O`, the Potency result in assay [1], in assay [2], in assay [3], in assay [4], in assay [5] and in assay [6] was “inactive” throughout. Further, the Potency entry in assay [7], in assay [8] and in assay [9] was “inactive” in each case.
With `Oc1ccc(C2(c3ccc(O)c(C4CCCCC4)c3)CCCCC2)cc1C1CCCCC1`, the Potency in assay [1] was 22.5 µM (active); in [2], 38.6 µM (active); in assay [3] it was 34.7 µM (active); in assay [4], 38.9 µM (active); in assay [6], 34.7 µM (active); in assay [8], 43.6 µM (active). Besides, in [9], the Potency was 43.6 µM (active). Further, in assay [5], the Potency entry was “inactive”.
For the compound `Brc1cc(Br)cc(Br)c1`, the Potency result in assay [1], in [2], in assay [3], in assay [4], in assay [5] and in [6] was “inactive” each time. In addition, the Potency entry in [7], in [8] and in assay [9] was “inactive” throughout.
Regarding `Nc1ccc2c(S(=O)(=O)O)cccc2c1S(=O)(=O)O`, the Potency entry in [1], in assay [2], in assay [3], in assay [4], in [5] and in assay [6] was “inactive” in each case. Further, the Potency result in [8] and in assay [9] was “inactive” throughout.
For `Nc1c(Br)cc([N+](=O)[O-])cc1Br`, the Potency result in assay [1], in [3], in assay [4], in [5], in assay [6] and in assay [7] was “inactive” each time. The Potency entry in assay [8] and in assay [9] was “inactive” each time. In assay [10], the activity change, positive = activation is -20.8%.
In the case of `c1ccc2occc2c1`, the Potency result in assay [1], in [2], in assay [3], in assay [4], in assay [5] and in assay [6] was “inactive” throughout. Further, the Potency result in assay [7], in [8] and in [9] was “inactive” in each case.
Consider `O=C1C=CC(=O)N1c1cccc(N2C(=O)C=CC2=O)c1`, for which the Potency in [1] was 45 µM (active); in [2] it was 68.6 µM (active); in assay [3], 15.5 µM (active); in assay [4], 9.77 µM (active); in assay [6], 17.4 µM (active); in [8], 12.3 µM (active). Moreover, the Potency in assay [9] was 21.9 µM (active). In addition, the Potency result in assay [5] was “inactive”.
As for `O=C1CCCCCCCCCCCCCC1`, the Potency entry in [1], in assay [2], in assay [3], in [4], in assay [5] and in [6] was “inactive” throughout. Further, the Potency result in assay [8] and in assay [9] was “inactive” in each case. Further, the Potency in assay [7] was 43.6 µM (active).
Turning to `C=CC(=O)O[C@H]1C[C@@H]2CC[C@@]1(C)C2(C)C`, the Potency entry in [1], in assay [2], in [3], in assay [4], in [5] and in assay [6] was “inactive” each time. The Potency result in [8] and in assay [9] was “inactive” each time.
For the compound `Clc1cccc(Cl)n1`, the Potency entry in assay [1], in assay [2], in assay [3], in [4], in assay [5] and in [6] was “inactive” throughout. The Potency result in assay [7], in assay [8] and in assay [9] was “inactive” in each case.
For `SC1CCCCC1`, the Potency result in assay [1], in [2], in assay [3], in assay [4], in assay [5] and in assay [6] was “inactive” each time. The Potency entry in [8] and in assay [9] was “inactive” throughout.
For the compound `Cc1cc(C)c(O)c(C(C)(C)C)c1`, the Potency in assay [1] is 113 µM (active). For the same compound, the Potency entry in assay [2], in [3], in [4], in [5], in assay [6] and in assay [8] was “inactive” in each case. Also, in assay [9], the Potency result is “inactive”.
In the case of `COc1cccc(-c2ccc(/C=C\CN3CCCCCC3)cc2Cl)c1`, the Potency in assay [1] is 89.3 µM (active); in [3], 43.4 µM (active); in assay [4] it was 43.4 µM (active); in assay [6] it was 43.4 µM (active); in assay [8], 43.4 µM (active). Besides, the activity change, positive = activation in [10] was -20.2%. The Potency result in assay [5] was “inactive”.
Consider `Oc1ccc(Cl)cc1C1CCCC1`, for which the Potency in [1] was 56.6 µM (active); in [7], 49 µM (active); in assay [8] it was 24.5 µM (active). Further, the Potency result in assay [2], in assay [3], in assay [5], in [6] and in assay [9] was “inactive” each time.
Regarding `NC(=O)c1ccccc1Cl`, the Potency entry in assay [1], in assay [2], in [3], in assay [4], in [5] and in assay [6] was “inactive” in each case. Further, the Potency entry in [8] and in assay [9] was “inactive” in each case.
In the case of `c1ccc(C[P+](c2ccccc2)(c2ccccc2)c2ccccc2)cc1`, the Potency was 101 µM (active) in assay [1], 1.72 µM (active) in [2], 1.55 µM (active) in assay [4] and 4.9 µM (active) in assay [7]. Also, the Potency result in assay [3], in assay [5], in assay [6] and in assay [9] was “inactive” throughout.
On to `CCN(CC)c1ccc(C=O)c(O)c1`, for which the Potency result in assay [1], in [3], in assay [4], in assay [5], in [6] and in assay [7] was “inactive” each time. The Potency entry in assay [8] and in assay [9] was “inactive” throughout. Besides, the activity change, positive = activation in assay [10] is -16.4%.
Turning to `O=c1[nH]cccc1O`, the Potency result in assay [1], in assay [3], in assay [4], in assay [5], in assay [6] and in assay [7] was “inactive” each time. The Potency result in assay [8] and in assay [9] was “inactive” throughout. For the same compound, the Potency in assay [2] is 19.3 µM (active).
Turning to `O=C(Nc1ccccc1)c1cc(Cl)ccc1O`, the Potency is 25.3 µM (active) in assay [1] and 49 µM (active) in assay [6]. In assay [10], the activity change, positive = activation was -16.2%. Also, the Potency result in [5] and in assay [9] was “inactive” in each case.
`CCCCCCCCc1ccc(Nc2ccc(CCCCCCCC)cc2)cc1`: the Potency result in assay [1], in assay [2], in assay [3], in [4], in assay [5] and in assay [6] was “inactive” throughout. Further, the Potency result in [8] and in [9] was “inactive” throughout.
For the compound `N#CCCOCCC#N`, the Potency result in [1], in assay [2], in assay [3], in assay [4], in assay [5] and in assay [7] was “inactive” throughout. Further, the Potency entry in assay [8] and in [9] was “inactive” in each case.

Source of the values: PubChem BioAssay (Tox21).
